Laboratory results published in the supplement of paper PMC6555819.

Assays:
Assay in all cases: PBM binding z-score (relative to random genomic background probes); higher = stronger binding; sequences stand for … in GC…GCGATTGACAGCGTAGAATGAAGG
[1] = test system: FXR:RXRa (NR concentration 270 nM, RXRa partner concentration 90 nM)
Method in brief: (§1)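 Binding z-scores take random background probes as their reference. They come from custom Agilent 4×180K protein-binding microarrays incubated 1 h with ligand-free nuclear receptor dimers, with antibodies against each partner (one per run) detecting binding. Scanned fluorescence was regression-normalized.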

[2] = test system: LXRa homodimer (NR concentration 270 nM)
Method in brief: as §1

[3] = test system: LXRb homodimer (NR concentration 270 nM)
Method in brief: as §1

[4] = test system: PPARg:RXRa 270nM:90nM, anti-RXR (NR concentration 270 nM, RXRa partner concentration 90 nM)
Method in brief: as §1

[5] = test system: PPARg:RXRa 30nM:10nM, anti-RXR (NR concentration 30 nM, RXRa partner concentration 10 nM)
Method in brief: as §1

[6] = test system: PPARg:RXRa 90nM:30nM, anti-RXR (NR concentration 90 nM, RXRa partner concentration 30 nM)
Method in brief: as §1

[7] = test system: PPARg:RXRa DBDmut IVT, anti-RXR (DBD mutation: RXRa K156A/R161A, NR concentration 270 nM, RXRa partner concentration 90 nM)
Method in brief: as §1

[8] = test system: PPARg:RXRa (NR concentration 180 nM, RXRa partner concentration 90 nM)
Method in brief: as §1

[9] = test system: LXRa:RXRa (NR concentration 270 nM, RXRa partner concentration 90 nM)
Method in brief: as §1

[10] = test system: PPARa:RXRa (NR concentration 270 nM, RXRa partner concentration 90 nM)
Method in brief: as §1

Row | Sequence | PBM binding z-score [1] | PBM binding z-score [2] | PBM binding z-score [3] | PBM binding z-score [4] | PBM binding z-score [5] | PBM binding z-score [6] | PBM binding z-score [7] | PBM binding z-score [8] | PBM binding z-score [9] | PBM binding z-score [10]
1 | CCTACTGGGTCAAAGGTCATTGATTCCAATGCTC | 7.5 | 5.27 | 1.18 | 11.2 | 12.3 | 13 | 7.6 | – | – | –
2 | ACTTACGGGTCTACGAGGTTATAGCACGCGTATA | 0.283 | 0.149 | 0.121 | 0.426 | 0.256 | 0.0516 | -0.0713 | 0.708 | – | –
3 | CCTAGTTGGTCAAGGTCACATACGCTATAGGTAC | 3.98 | 1.97 | 1.23 | 3.43 | 1.17 | 2.91 | 2.23 | 3.3 | – | –
4 | TGTCAAAGTTCAAAGGTTACGTAAGTATCCACAC | 7.49 | 5.25 | 2.03 | 8.17 | 5.91 | 8.13 | 0.119 | – | – | –
5 | TCTTGTAGGTCAATAGAGGTTAAGAAAGTGCGCT | 4.77 | 3.93 | 1.17 | 5.94 | 4.32 | 5.5 | 7.07 | 6.67 | – | –
6 | AATAAAGGGTCATCGTAGGCCAGAGTACGCACAG | – | 3.35 | 2.31 | 6.58 | 3.39 | 5.44 | 3.16 | 7.14 | 6.44 | 5.96
7 | CGAACTAGGTCTAAGGACAGTGAAAGGCGACGTA | – | -0.416 | -1.3 | 3.45 | 1.89 | 3.31 | 2.2 | 2.4 | -0.762 | 0.792
8 | TCTAGTGGGTCAAAGGTCACACACTCGAAATGCG | 7.63 | 3.93 | 1.59 | 11.1 | 12.2 | 12.6 | 7.68 | – | – | –
9 | AGTCAAAGTGCATCTAGGTAACGTAAGATATGCT | – | -0.289 | -0.415 | 2.08 | 0.727 | 1.47 | 0.592 | 2 | 0.188 | 1.21
10 | GTTACAGGGTCAAGGCCAGAGTACGCGTATTGAT | 6.43 | 0.317 | 0.463 | 5.66 | 2.09 | 4.49 | 3.09 | 5.4 | – | –
11 | CGTCAAAGGTCAGAGAGGTCAGTGAATGCCGAGT | – | 4.99 | 1.76 | 7.15 | 4.06 | 6.28 | 4.14 | 7.66 | 6.59 | 6.13
12 | GATACAGGGTCAAGGTCAGAGTACGCGTATTGAT | – | 1.48 | 0.776 | 6.67 | 4.07 | 5.8 | 2.93 | 7.68 | 5 | –
13 | GCTGCGAGGTCAACTGATGGTCAGCTAAAGCTCG | – | 1.54 | 1.67 | 6.33 | 2.91 | 5.05 | 3.65 | 6.28 | 5.87 | 6.02
14 | GCTGCTAGGTCAACTGATGGTCACCTAAAGCTCG | – | 0.787 | 0.117 | 3.59 | 0.832 | 2.56 | 5.16 | 3.2 | 3.3 | 3.99
15 | TAGCCTAGGTCATGCGGGACAGTATAGTGTCGGC | – | 0.386 | -0.0861 | 2.57 | 0.321 | 1.17 | 1.71 | 2.48 | 2.99 | –
16 | CCTTAGGGGTCACTGACAGGTTATAGCATTTGGA | – | 1.33 | 0.926 | 8.43 | 5.34 | 7.46 | 4.82 | 9.33 | 6.55 | –
17 | ATCGAAAGGTCCACGAGGTGAGTATACACCGTTT | – | -0.0739 | -0.26 | 0.448 | 0.0544 | 0.533 | 0.0323 | 0.818 | 0.186 | –
18 | CGAACGAGGTCATTGACAGGACAGTGAATAGTAA | – | 1.41 | 1.44 | 6.46 | 3.58 | 6.21 | 5.35 | 6.82 | 6.11 | 6.13
19 | ACTTAAGGGTCAACGAGGTTATAGCACGCGTATA | – | 1.86 | 1.21 | 6.95 | 3.18 | 5.51 | 3.78 | 7.09 | 6.42 | 6.46
20 | AGTCAAAGTTCAGGACGAGGTAACGTTAAGCACG | – | 1.1 | 0.0351 | 4.64 | 2.03 | 3.86 | -0.183 | 4.29 | 3.74 | 3.34
21 | AGTCAAAGTTTATCTAGGTAACGTAAGATATGCT | – | 0.141 | -0.331 | 2.51 | 0.904 | 1.95 | 2.68 | 2.44 | 0.263 | 2.17
22 | AGAATGGGGTTATACGTAGATCAGGGAAGAAAGT | – | 0.583 | 2.07 | 4 | 1.39 | 3.03 | 4.84 | 3.69 | 2.95 | –
23 | TAGCCTAAGTCATGCGGGCCAGTATAGTGTCGGC | – | -0.595 | -1.13 | -0.602 | -0.673 | -0.77 | -0.333 | -0.117 | -0.396 | –
24 | TTACCAAGGTGAAAGGTCGTTGCTGCACGCCTTG | – | 0.401 | -0.185 | 7.85 | 8.63 | 8.9 | 2.97 | 8.98 | 3.07 | –
25 | GATACAGGGTCAGCTACAGGCCAGAGTATGGAAA | – | -0.531 | -0.596 | 3.43 | 0.683 | 2.17 | 1.22 | 4.13 | 2.54 | 4.88
26 | CCTTACGGGTCACGAGGTCATAGCACGACGAGCG | – | 2.73 | 0.62 | 7.55 | 4.61 | 6.67 | 4.66 | 8.56 | 5.89 | –
27 | TCTCGGAGGACACCAAAGGTCAGAGCTCGACATC | – | 3.82 | -0.0325 | 3.71 | 2.56 | 3.22 | 1.47 | 2.04 | 4.25 | 3.65
